Most compounds without a hit are left out; they make up all but 0.36% or so of the library.
PTHR1 agonist = qHTS for PTHR1 Agonists: Primary Screen | 410,000 compounds, 0.075% hits | Potency, µM (top dose mostly 115 µM), without a hit: at the highest dose activation, hits mostly activators | HEK293 GP2 PTHR1 cells, GloSensor cAMP luminescence, 1 h | Parathyroid hormone/parathyroid hormone-related peptide receptor (Homo sapiens), Q03431 | AID 743266, 2014; further: potency means the concentration at half of the fitted maximal effect; nearly all actives have a fitted effect of over 55% in size
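HEK-293-derived GP2 cells expressing PTHR1 and a GloSensor cAMP reporter, 3,000/well, plated overnight, given luciferin plus IBMX (each 0.5 mM as added) for 1 h at 37 °C, then compound for 1 h at 37 °C. Luminescence was read after 15 min at room temperature.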
ERG-DNA inh = qHTS for Small Molecule Inhibitors of the ERG Ets/DNA interaction; Transcriptional regulator ERG (Homo sapiens), P11308; fluorescence polarization, His-ERG Ets domain / labelled DNA; Potency, µM (top dose mostly 76.9 µM), without a hit: at the top dose FP activity, negative = inhibition, usual class: inhibitors; 370,000 compounds, 0.028% hits; AID 624246, 2012; active means well fitted inhibition curve with a large enough effect in the polarisation, with a control signal flat; inconclusive means small, poorly fitted or top-dose-only effect, or effect the other way, or a change in a side signal; inactive means no such curve, though single readings can be large or run the other way; the % refers to the polarisation;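 further: polarization taken with two DNA probes labelled with fluorescein and Texas red; potency means the concentration at half of the fitted maximal effect; % of control where 0% means no effect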
Target sequence (P11308 whole entry, looked up, the tested form may be a part): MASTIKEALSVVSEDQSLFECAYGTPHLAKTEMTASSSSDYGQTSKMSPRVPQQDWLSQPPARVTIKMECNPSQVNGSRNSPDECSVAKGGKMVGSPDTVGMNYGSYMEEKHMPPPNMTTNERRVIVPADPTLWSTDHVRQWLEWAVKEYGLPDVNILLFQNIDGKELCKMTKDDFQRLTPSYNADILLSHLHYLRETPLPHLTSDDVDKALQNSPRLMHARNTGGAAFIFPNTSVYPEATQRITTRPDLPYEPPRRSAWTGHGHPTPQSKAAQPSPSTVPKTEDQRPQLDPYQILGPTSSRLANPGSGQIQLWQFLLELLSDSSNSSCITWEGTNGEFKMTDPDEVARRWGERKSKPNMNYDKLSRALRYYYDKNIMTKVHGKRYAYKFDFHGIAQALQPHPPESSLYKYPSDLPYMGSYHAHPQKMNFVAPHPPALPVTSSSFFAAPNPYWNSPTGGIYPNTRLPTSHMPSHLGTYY
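His-tagged ERG Ets domain (1 uM in the protein solution; 300mM KCl, 50mM Tris-HCl, 1mM EDTA, 1mM DTT, pH 7.5) received compound, then a probe mix of 5 nM fluorescein-DNA and 100nM Texas-615-DNA. Fluorescence polarization was read for both dyes.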
RGS4 inh = Inhibitors of Regulator of G Protein Signaling (RGS) 4: qHTS. Regulator of G-protein signaling 4 (Homo sapiens), P49798. Transcreener GDP fluorescence polarization, RGS4-accelerated GTP hydrolysis. Potency, µM (top dose mostly 114 µM), inactives show top-dose activity change, negative = inhibition, actives largely listed as inhibitors. 390,000 compounds, 0.039% hits. AID 504845, 2011; further: potency means the concentration at half of the fitted maximal effect; on the % scale 0 is the no-effect control and ±100 the full control effect; nearly all actives have a fitted effect of over 75% in size
Target sequence (P49798 whole entry, looked up): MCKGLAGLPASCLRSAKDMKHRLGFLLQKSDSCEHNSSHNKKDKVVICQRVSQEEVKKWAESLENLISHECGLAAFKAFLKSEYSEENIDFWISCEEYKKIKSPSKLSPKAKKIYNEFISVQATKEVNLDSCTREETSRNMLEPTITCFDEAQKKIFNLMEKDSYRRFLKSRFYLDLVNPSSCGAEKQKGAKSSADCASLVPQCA
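MLSMR compounds (23 nl, pin-transferred) preincubated 10 min at room temperature with a 500nM (2x) first reagent, then RGS4 at 900nM (2x) plus Transcreener GDP mix added; fluorescence polarization (620/688 nm) read before and after 90 min at 30 °C.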
CCT modulator = High-Throughput Screening for Modulators of Cytosolic Chaperonin Activity | AID 651819, 2012 | purified chaperonin ATPase assay, HTRF ADP detection, 30 min | 360,000 compounds, 0.3% hits | activity change, % (no concentration beside the values), hits read low; in the data active means activity change below about -30%; further: on the % scale 0 is the no-effect control and ±100 the full control effect
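We incubate TRiC, 40 or 20 nM final, with library compounds at 76 uM and 10 uM ATP for 30 min at 37 °C. ADP formed is detected with Transcreener HTRF reagents after 30 min at room temperature.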
MmCpn inh = Inhibitors of TCP-1 ring complex (TRiC) of Methanococcus maripaludis (MmCpn): qHTS. Potency, µM (series often up to 76.9 µM), for the others: at the top dose activity, negative = inhibition, most hits filed as inhibitors. Chaperonin Mm-Cpn (Methanococcus maripaludis). purified Mm-Cpn ATPase, ADP Transcreener TR-FRET. 330,000 compounds, 0.031% hits; further: potency means the concentration at half of the fitted maximal effect; on the % scale 0 is the no-effect control and ±100 the full control effect; nearly all actives have a fitted effect of over 80% in size
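Measured: ADP formation by purified Mm-CPN. Conditions: 25 nM protein, 10 uM ATP, Tris pH 7.4 with Mg2+, K+ and DTT, 37°C for 30 min. Detection: Transcreener HTRF after 30 min at room temperature.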
* marks the source's active call; other numbers are inactive results; i = inactive; u = inconclusive; x = not tested or not shown; ! = not confirmed by another sample; [ ] = remark or other dose. Unless noted, the call rests on the fitted dose curve; in most records, active means well fitted curve in the direction sought with a large enough effect; inconclusive means small, poorly fitted or top-dose-only effect, or another doubt; inactive means no such curve, though single readings can be large; an effect the other way counts as inactive or inconclusive.

SMILES | PTHR1 agonist | ERG-DNA inh | RGS4 inh | CCT modulator | MmCpn inh
Cc1ccc(/C(O)=C2\C(=O)C(=O)N(CCCN3CCOCC3)C2c2ccccc2F)cc1 (configuration not stated) | -13.2% | x | x | -39.7* | x
COc1ccc(C2N=C(N)Nc3nc4ccccc4n32)cc1 (configuration not stated) | 50.1µM* | -0.7% | -22.0% | x | x
COc1ccc2cc(C#N)c(SCC(=O)N3CC(=O)Nc4ccccc43)nc2c1 | 23.1% | 2.0% | 5.7% | -2.9 | 0.2%
O=C1c2ccccc2CC[C@H]1CNCCc1ccc(O)cc1 | x | x | 4.23µM* | x | x
CCN1C(=O)/C(=C2/C=CC=CN2C)SC1=S | -22.2% | 9.2% | -32.7% | -1.7 | -2.3%
O=C1CCCC(O)=C1N=Nc1ccc(C(=O)O)cc1 | i | 28.2µM* | 8.6%[11.4 µM] | -0.1 | -3.6%
CC[C@]1(O)C[C@@H]2CN(CCc3c([nH]c4ccccc34)[C@@](C(=O)OC)(c3cc4c(cc3OC)N(C)C3[C@]45CCN4CC=C[C@](CC)(C45)[C@@H](OC(C)=O)[C@]3(O)C(=O)OC)C2)C1 (some centres not stated) | x | x | i | x | x
O=C(CCc1ccccc1)Nc1ccc(Cl)cn1 | -26.6% | 1.5% | -26.8% | -52.6* | 0.8%
Cc1ccccc1CNC(=O)C1=Cc2ccccc2OC1 | -15.1% | -4.7% | -14.0% | x | x
CCCCN(C(=O)c1cc(CN2C(=O)c3ccccc3C2=O)ccc1OC)c1c(N)n(CC(C)C)c(=O)[nH]c1=O | i | x | -6.5% | -83.7* | x
Cc1c(S(=O)(=O)c2ccccn2)c(N)n(Cc2ccccc2)c1C | 7.3% | -10.8% | -14.9% | 0.2 | -3.1%
CN1CCN(C(CNC(=O)C(=O)Nc2ccccc2)c2ccc3c(c2)OCO3)CC1 (configuration not stated) | 12.5% | -0.6% | 0.1% | x | x
CCc1ccccc1N(CC(=O)N1CCCC1)S(C)(=O)=O | i | 0.9% | -11.3% | -1.1 | 2.2%
CS(=O)(=O)N(CC(=O)NCCSC1CCCCC1)c1ccccc1 | 8.5% | -3.1% | -18.9% | -33.4* | u
CSc1ncc(C(=O)NCc2ccc(C)cc2)c(C)n1 | i | 3.3% | 11.5% | x | x
Cc1ccccc1NC(=O)Cc1nc(COC(=O)CSc2ccc(F)cc2)cs1 | i | x | x | -58.2* | x
Oc1ccc(-c2sc(Nc3ccccc3)n[n+]2-c2ccc(F)cc2)cc1 | i | 22.3% | -39.5% | -1.9 | 39.8µM*
CCC(=O)Nc1cccc(C(=O)OCc2cccc([N+](=O)[O-])c2)c1 | -57.0% | 7.08µM* | -2.0% | -3.5 | 1.4%
C/C(=N\N=C1\NC(=O)C(CC(=O)Nc2ccc(Cl)cc2)S1)c1ccco1 (configuration not stated) | i | 3.0% | -28.3% | -8.0 | -4.8%[15.4 µM]
CCOc1ccccc1NS(=O)(=O)c1ccc(-c2cnc(C3CC3)o2)cc1 | -40.6% | 2.4% | 9.4% | -1.1 | 4.9%
COc1ccc(-c2cccc(C(=O)Nc3cccc(C(=O)O)c3)c2)cc1 | -16.3% | -5.5% | -22.0% | -78.6* | 1.3%
O=C(O)CCCC(=O)Nc1ccc(Br)cc1 | i | 4.4% | -15.9% | -0.3 | -15.7%
COc1ccc(NCN2C(=O)CCC2=O)cc1 | -0.4%[57.5 µM] | 10.2% | -8.8%[11.4 µM] | -3.3 | -0.1%
CCN(Cc1nc(-c2ccccc2)no1)C(=O)c1ccoc1C | -12.8% | -6.9% | 3.9% | 1.2 | 0.3%
O=C(NCC(c1ccco1)N1CCCC1)c1cc(S(=O)(=O)N2CCCCC2)ccc1Cl (configuration not stated) | i | -6.0% | 7.2% | -40.4* | 1.2%
SMILES | PTHR1 agonist | ERG-DNA inh | RGS4 inh | CCT modulator | MmCpn inh
O=C(Oc1ccccc1F)c1nc(SCc2ccccc2F)ncc1Cl | u | -5.3% | -17.3% | x | x
Cc1cccc(OCC(=O)Nc2ccc(S(=O)(=O)N(Cc3ccccc3)c3ccccc3)cc2)c1 | -6.6% | 0.6% | -6.8% | x | x
O=C(Nc1ccccc1N1CCOCC1)c1ccccc1NS(=O)(=O)c1ccc(F)c(F)c1 | -78.1% | 3.3% | 12.6% | -31.1* | 0.6%
Cn1c(=O)n(C)c2cc(N3CCOCC3)c(NS(=O)(=O)c3cccc(C#N)c3)cc21 | -19.9% | -4.0% | u | x | x
COC(=O)C1=C[C@@H](C(=O)OC)[C@@H]2C3=C(C(=O)[C@@]2(C)NC(=O)c2ccccc2)[C@H](C)[C@@H]2C(=O)N(Cc4ccccc4)C(=O)[C@@H]2[C@@H]3C1 | x | x | 15.4% | x | x
COc1ccc(-c2sc(C(=O)c3ccc(Cl)cc3Cl)cc2CC(=O)O)cc1 | i | 0.5% | -2.7% | -1.5 | 50.1µM*
O=C(c1ccc(F)cc1)C1CCN(C(=O)Nc2ccc(F)cc2)CC1 | -26.1% | 0.5% | 6.8% | -33.9* | 3.1%
COc1ccc(C(=O)NC2CC2)cc1OC1CCN(Cc2ccccc2)CC1 | i | -1.9% | -6.6% | -3.6 | 0.7%
COc1ccc(NC2=Nc3ccccc3N3C2=Nc2c(c(C)nn2-c2ccc(C)cc2)C3c2cccnc2)cc1 (configuration not stated) | i | -3.1% | 5.1% | -45.1* | -0.5%
COc1ccccc1CC(=O)N1CCN(c2cccc(C(F)(F)F)c2)CC1 | -34.3% | x | -6.9% | -34.1* | -0.4%
Cc1ccc(-c2csc3ncnc(-n4nc(C)cc4N)c23)cc1 | i | -0.7% | 9.2% | -95.1* | 1.7%
Cc1nc2c(-c3ccccc3)c(C)[nH]n2c(=O)c1Cc1ccc(Br)cc1 | -31.1% | -8.0% | -9.6% | x | x
O=c1c2ccccc2oc2ccc(-c3ccc4[nH]ccc4c3)cc12 | i | -1.8% | 20.5% | 1.8 | x
O=C(O)CCCC(=O)Nc1ccc(Cl)cc1 | u | -4.2% | 7.4% | -64.9* | -3.0%
CCCN1CNc2c(c(=O)[nH]c(=S)n2CCc2cccc(Cl)c2Cl)C1 | x | x | -32.8% | x | x
Cc1cc(C(=O)CCC(=O)Nc2ccc(S(N)(=O)=O)cc2)c(C)s1 | -22.1% | 9.1% | 28.0% | 0.0 | -7.9%
CCCc1nnc(SCC(=O)N2CCCC2)n1Cc1ccco1 | i | 53.5% | 15.7% | -46.7* | 0.6%
CC[C@@H](C)[C@H](NC(=O)Cc1c(C)c2c(cc(C)c3c(C)c(C)oc32)oc1=O)C(=O)O | i | -2.0% | -29.5%[56.9 µM] | -3.1 | -3.4%
CC(C)OC(=O)c1ccc(N2C(=O)C3CC=CCC3C2=O)cc1 (configuration not stated) | i | 1.4% | -10.7% | -0.3 | -2.8%
CCOC(=O)c1c(-c2ccccc2)nc2c(C)cccn12 | i | 14.3% | 16.3% | -118.9* | 0.3%
